Measurements taken from PubChem BioAssay (EPA / NIEHS).
Records with an inconclusive call do not appear. Activity calls are given as the source filed them. The calls were made as follows: active = hit-call score of the fitted dose curve at least 0.9, where 1 is the maximum; inconclusive = response in the unintended direction; inactive = score below 0.9.

Test: ACEA_AR_agonist_AUC_viability: ACEA Biosciences xCELLigence Real-Time Cell Analysis on Androgen Receptor Agonism for Viability (AID 2283775);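 as to AC50: viability read 80 hours after compound addition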
Procedure, shortened: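 22Rv1 cells; impedance growth kinetics; 8-pt 1:4 dilutions from 100 uM top final, ≤0.5% DMSO; n = 2; 80 h read; AUC viability, loss-of-signal vs DMSO.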
In the case of `Oc1ccccc1`, the outcome is reported as “inactive”. For `Cc1cccc2ccccc12`, the outcome was “inactive”. For `CCOC(=O)O[C@H](C)OC(=O)c1ccc2c(c1)cc(C(=O)NC1CCN(C(C)C)CC1)n2Cc1cc(-c2ccc(Cl)s2)on1`, the AC50 was 10.3 µM (active). For `OCCO`, the outcome was “inactive”. For `Cc1ccc2oc(CN(Cc3ccccc3)C(=O)Nc3c(F)cc(F)cc3F)c(-c3ccc(Cl)cc3)c2c1`, the AC50 was 9.77 µM (active). In the case of `COc1ccc2cc(S(=O)(=O)N[C@H](CC(=O)N[C@H](Cc3ccc(CN4[C@H](C)CCC[C@@H]4C)cc3)C(=O)N(C)C(C)C)c3ccc4c(c3)OCO4)ccc2c1`, the AC50 is reported as 9.68 µM (active). For `O=C(O)c1ccccc1-n1cc(C(=O)O)c(=O)c2cc(Nc3c(F)cc(F)cc3Cl)c(Cl)cc21`, the outcome was “inactive”. With `CCO[Si](CCCNC(N)=O)(OCC)OCC` the outcome was “inactive”. For `NCc1cccc(C2CCN(C(=O)c3ccc(C#Cc4ccccc4F)o3)CC2)c1`, the AC50 was 21.2 µM (active). In the case of `CN1C(=O)N(c2ccccc2Br)Cc2cnc(Nc3ccc4c(c3)OCC(CO)O4)nc21` (configuration not stated), the AC50 is reported as 20.5 µM (active).

Test: ACEA_AR_antagonist_AUC_viability: ACEA Biosciences xCELLigence Real-Time Cell Analysis on Androgen Receptor Antagonism for Viability (AID 2283776);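 also: area under impedance growth curve at 80 h after dosing as viability; hits lower the growth signal relative to DMSO meaning cytotoxicity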
Procedure, shortened: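 22Rv1 human prostate cancer cells were seeded on electrode plates, monitored overnight, then exposed to eight 1:4 dilutions from 100 uM final. Impedance-based growth kinetics at 80 h gave an AUC viability endpoint normalized to DMSO.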
In the case of `c1ccc2n[nH]nc2c1`, the outcome is reported as “inactive”. With `CCN(Cc1cccnc1)C(=O)c1cccc(Cl)c1[C@]1(C)C(=O)N(Cc2ccc(OC)cc2OC)c2ccc(Cl)cc21` the AC50 was 20.7 µM (active). In the case of `OC12N=C(c3ccccc3)SC1Cc1cc(Cl)ccc12` (configuration not stated), the AC50 is reported as 76.2 µM (active). For `CCCCCCCCOC(=O)c1cc(O)c(O)c(O)c1`, the AC50 was 13.5 µM (active). With `C[C@]12CC[C@@H]3c4ccc(O)cc4CC[C@H]3[C@@H]1CC[C@H]2O` the AC50 was 84.1 µM (active). For `CC1(C)NC(=O)N(c2ccc([N+](=O)[O-])c(C(F)(F)F)c2)C1=O`, the AC50 was 68.9 µM (active). With `Cc1cc2c(cc1C(F)(F)F)N(C(=O)Nc1ccc(Oc3cccnc3C)nc1)CC2` the AC50 was 15.1 µM (active). With `CC(C)(O)c1ccc(CNC(=O)c2cccnc2Oc2ccc3nonc3c2)cc1` the outcome was “inactive”. For `NC(=O)c1nc(-c2cccc(-c3cc(F)ccc3OCC(F)(F)C(F)(F)F)c2)n[nH]1`, the AC50 was 19.3 µM (active). For `O=c1[nH]sc2ccccc12`, the AC50 was 7.87 µM (active). For `Cc1occc1C(=O)Nc1ccc(C(=O)N2CCC(F)(F)/C(=C\C(=O)N3CCC(N4CCCCC4)CC3)c3ccccc32)cc1`, the AC50 was 41.1 µM (active). With `CCCCCc1ccc(N)cc1` the outcome was “inactive”. For `CCCCCCCCCCCC[N+](C)(C)C`, the AC50 was 9.45 µM (active). With `Oc1ccc2ccccc2c1` the outcome was “inactive”. With `Cc1cn([C@H]2C[C@H](N=[N+]=[N-])[C@@H](CO)O2)c(=O)[nH]c1=O` the outcome was “inactive”. For `CN(C)c1ccc(C(=C2C=CC(=[N+](C)C)C=C2)c2ccc(N(C)C)cc2)cc1`, the AC50 was 0.161 µM (active). With `O=C(O)Cc1cc(I)c(Oc2ccc(O)c(I)c2)c(I)c1` the AC50 was 20.3 µM (active). For `CCN(Cc1cccc(S(=O)(=O)O)c1)c1ccc(C(=C2C=CC(=[N+](CC)Cc3cccc(S(=O)(=O)O)c3)C=C2)c2ccccc2S(=O)(=O)[O-])cc1`, the outcome was “inactive”. With `CCCCCCCCN(C)CCCCCCCC` the outcome was “inactive”. For `Clc1cc(Cl)c2c(c1)N=C1CCCCCN1C2`, the outcome was “inactive”. With `c1ccc2ccccc2c1` the outcome was “inactive”. For `COc1cccc([C@H](O)C2CCN(CCc3ccc(F)cc3)CC2)c1OC`, the AC50 was 35.7 µM (active). In the case of `Cc1oc2c(NC(=O)c3c(Cl)cccc3Cl)cccc2c1C(C)(C)O`, the AC50 is reported as 20.3 µM (active). In the case of `Oc1ccccc1`, the outcome is reported as “inactive”. For `Cc1cccc2ccccc12`, the outcome was “inactive”. In the case of `CCOC(=O)O[C@H](C)OC(=O)c1ccc2c(c1)cc(C(=O)NC1CCN(C(C)C)CC1)n2Cc1cc(-c2ccc(Cl)s2)on1`, the AC50 is reported as 4.55 µM (active). In the case of `CC(O)CC(C)(C)O` (configuration not stated), the outcome is reported as “inactive”. With `CCCCCCCC[Si](OCC)(OCC)OCC` the outcome was “inactive”. With `OCCO` the outcome was “inactive”. In the case of `Cc1ccc2oc(CN(Cc3ccccc3)C(=O)Nc3c(F)cc(F)cc3F)c(-c3ccc(Cl)cc3)c2c1`, the AC50 is reported as 14.1 µM (active). In the case of `COCC(C)OCC(C)OCC(C)O` (configuration not stated), the outcome is reported as “inactive”. With `COc1ccc2cc(S(=O)(=O)N[C@H](CC(=O)N[C@H](Cc3ccc(CN4[C@H](C)CCC[C@@H]4C)cc3)C(=O)N(C)C(C)C)c3ccc4c(c3)OCO4)ccc2c1` the AC50 was 9.32 µM (active). In the case of `O=C(O)c1ccccc1-n1cc(C(=O)O)c(=O)c2cc(Nc3c(F)cc(F)cc3Cl)c(Cl)cc21`, the outcome is reported as “inactive”. For `O=C(O)c1ccccc1C(=O)OCc1ccccc1`, the outcome was “inactive”. With `CCO[Si](CCCNC(N)=O)(OCC)OCC` the outcome was “inactive”. For `NCc1cccc(C2CCN(C(=O)c3ccc(C#Cc4ccccc4F)o3)CC2)c1`, the AC50 was 22.1 µM (active). For `CN1C(=O)N(c2ccccc2Br)Cc2cnc(Nc3ccc4c(c3)OCC(CO)O4)nc21` (configuration not stated), the AC50 was 12.7 µM (active).
